Holding throughout (experiment): NCI-60 one-dose screen, 48 h (100 = growth as untreated, 0 = no growth, -100 = all killed)
Assay [1] deals with NCI-H23 lung. Conditions: 10 µM unless noted.
Assay [2] has as its system NCI-H226 lung. The following applies: 10 µM unless noted.
Assay [3] has as its system NCI-H322M lung. Conditions: 10 µM unless noted.
Assay [4] deals with HOP-62 NSCLC. Conditions: 10 µM unless noted.
Assay [5] relates to HOP-92 NSCLC. The following applies: 10 µM.
Assay [6] relates to NCI-H522 lung. The following applies: 10 µM.
The subject of assay [7] is A549/ATCC NSCLC. The following applies: 10 µM unless noted.
For assay [8], the system named is 786-0 renal. The following applies: 10 µM unless noted.
Assay [9] relates to COLO 205 colon. Conditions: 10 µM unless noted.
Assay [10] deals with DU-145 prostate. The following applies: 10 µM unless noted.
For assay [11], the system named is K-562 leukemia. The following applies: 10 µM unless noted.
Assay [12] deals with MALME-3M melanoma. The following applies: 10 µM unless noted.
Assay [13] has as its system MDA-MB-231 breast. The following applies: 10 µM unless noted.
Assay [14] has as its system RXF 393 renal. The following applies: 10 µM unless noted.
The subject of assay [15] is SF-268 CNS. Conditions: 10 µM unless noted.
The test system of assay [16] is SF-539 CNS. Conditions: 10 µM unless noted.
The subject of assay [17] is UACC-257 melanoma. Conditions: 10 µM unless noted.
Assay [18] deals with M14 melanoma. The following applies: 10 µM unless noted.
Assay [19] has as its system SF-295 CNS. Conditions: 10 µM unless noted.

These results are taken from PubChem BioAssay (NCI).

Compounds without any hit were thinned out: in the full panel of roughly 83,000, 20% have a hit.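 Method: cells in 96-well plates; compound added at one concentration; 48 h incubation; percent growth measured; values under 10 scored active.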 Values without a mark were called inactive. Calls of active or inactive are those of the source.

As for `O=C1C(Cl)=C(Nc2ccc(Nc3ccccc3)c(NC3=C(Cl)C(=O)c4ccccc4C3=O)c2)C(=O)c2ccccc21`, the growth in [1] was 88.4%; in assay [2] it was 98.8%; in assay [3] it was 57.3%; in assay [4] it was 59.8%; in [5] it was 45.3%; in [6] it was 14.9%. Moreover, the growth is 92.7% in assay [7]; 78.3% in [8]; -15.6% (active) in assay [9]; 104% in [10]; 41.4% in [11]; 39.4% in [12]. Also, the growth was 58.5% in assay [13]; 74.3% in [14]; 72.7% in [15]; 42.5% in assay [16]; 79.8% in [17]; 118% in [18].
As for `C/C=C(/C)C(=O)OC1C=C(CO)C(=O)C(OC(=O)/C(C)=C\C)C1C(C)C` (configuration not stated), the growth was -66.3% (active) in assay [1]; -0.591% (active) in assay [2]; -90.3% (active) in [3]; -31.4% (active) in [4]; -72.8% (active) in assay [5]; -52.8% (active) in [6]. The growth was -9.36% (active) in assay [7]; -88.6% (active) in assay [8]; -90.9% (active) in assay [10]; -18.3% (active) in [11]; -91.2% (active) in assay [12]; -61.2% (active) in assay [13]. For the same molecule, the growth in assay [14] is -79.2% (active); in assay [15], -57.3% (active); in [19], -54.3% (active); in assay [16] it was -92.1% (active); in assay [17], -48.8% (active); in assay [18] it was -84.7% (active).
For the molecule `Cc1ccc(C(=O)Nc2ccc(CN3CCN(C)CC3)c(C(F)(F)F)c2)cc1C#Cc1cncc2ncccc12`, the growth is -84.3% (active) in assay [1]; 5.51% (active) in assay [2]; -95.8% (active) in [3]; -11.7% (active) in assay [4]; -30.7% (active) in assay [5]; 2.81% (active) in [6]. Besides, the growth was -82.1% (active) in assay [7]; -70.5% (active) in assay [8]; -88.1% (active) in [10]; -67.4% (active) in assay [11]; -88.9% (active) in assay [12]; -97% (active) in assay [13]. Also, the growth in assay [14] was -95.7% (active); in assay [15], -70.6% (active); in assay [19] it was 27.3%; in [16] it was -98.2% (active); in assay [17], -64% (active); in assay [18], -89.5% (active).
For the molecule `COc1ccc2c(N)ncc(C#Cc3cc(C(=O)Nc4ccc(CN5CCN(C)CC5)c(C(F)(F)F)c4)cnc3C)c2c1`, the growth is -30.3% (active) in assay [1]; 55% in assay [2]; 31.6% in [3]; 45.3% in assay [4]; 1.06% (active) in [5]; -38.3% (active) in [6]. The growth in [7] was -68.6% (active); in assay [8] it was -55.6% (active); in [10], -89.2% (active); in assay [11], -63.4% (active); in assay [12], -81.9% (active); in assay [13], -85% (active). Also, the growth was -73.4% (active) in assay [14]; 6.51% (active) in assay [15]; 63% in assay [19]; -93.4% (active) in assay [16]; 27.4% in assay [17]; -78.1% (active) in [18].
Turning to `COc1ccc(-c2nc(N)n(C(=S)Nc3ccccc3)n2)cc1`, the growth in [1] is 92.2%; in assay [2], 92.6%; in assay [3] it was 101%; in assay [4], 87.3%; in assay [5], 85.8%; in assay [6] it was 88.5%. Besides, the growth was 102% in [7]; 105% in [8]; 105% in [9]; 108% in [10]; 95% in [11]; 89.5% in [12]. The growth in assay [13] was 93.9%; in assay [14], 103%; in assay [15], 96.3%; in assay [19] it was 91.2%; in assay [16] it was 97.1%; in assay [17], 105%. Moreover, the growth in [18] was 98.8%.
As for `COc1ccc2cnc(N)c(C#Cc3cc(C(=O)Nc4ccc(CN5CCN(C)CC5)c(C(F)(F)F)c4)cnc3C)c2c1`, the growth was 52.3% in [1]; 26.8% in assay [2]; 70.3% in assay [3]; 18.9% in assay [4]; 20.1% in assay [5]; 69.7% in assay [6]. Besides, the growth was 61.5% in assay [7]; -50.3% (active) in [8]; 64% in assay [10]; -42.8% (active) in [11]; -66.4% (active) in assay [12]; 9.87% (active) in assay [13]. The growth in assay [14] was -12.9% (active); in assay [15] it was 62.5%; in assay [19], 78.9%; in assay [16] it was 31.3%; in [17], 33.1%; in assay [18], 7.97% (active).
For the molecule `CCCC(=O)Nc1ccccc1C(=O)O`, the growth was 86.6% in [1]; 101% in assay [2]; 107% in assay [3]; 96.9% in assay [4]; 95.7% in [5]; 90.7% in assay [6]. Besides, the growth in assay [7] is 94.3%; in assay [8], 112%; in assay [9], 97%; in assay [10], 97.6%; in assay [11], 104%; in [12], 106%. The growth in assay [13] is 123%; in assay [14], 93.7%; in assay [15], 92.4%; in [19] it was 93.9%; in assay [16], 102%; in assay [17] it was 85.2%. Further, in assay [18], the growth is 98.6%.
For `CCCCCCNC(=O)Oc1ccc(/C(=C(/C)Cc2ccc(OC)cc2)c2ccc(OCCN(C)C)cc2)cc1`, the growth in assay [1] was 82.5%; in assay [2], 85.7%; in assay [3], 86.5%; in [4] it was 74.6%; in assay [5], 46%; in [6], 60%. Further, the growth is 54% in assay [7]; 59.4% in [8]; -60.4% (active) in assay [9]; 78.7% in assay [10]; -38.8% (active) in assay [11]; -34.7% (active) in [12]. Further, the growth was 43% in assay [13]; 51.4% in [14]; 72.3% in assay [15]; 65.8% in [19]; 73.2% in [16]; 5.2% (active) in assay [17]. The growth in assay [18] was -53.9% (active).
